Experimental data published in ChEMBL document CHEMBL4513216, “Probing the Open Global Health Chemical Diversity Library for Multistage-Active Starting Points for Next-Generation Antimalarials” (ACS Infect Dis, 2020).
Hit rate of the full screen: of about 65,000 compounds, about 2,100 (3.2%) showed an effect of 50% or more. The median lay at about -52%. Many of the other results were omitted from the sample, so strong results are more common in it than they were.

What follows are molecules tested on Plasmodium falciparum (assay: Screen against P. falciparum Asexual Blood Stage (ABS), at 5uM). Conditions: tested at 5 uM.
Format: functional, Dd2

| SMILES | INHIBITION [%] |
| --- | --- |
| CC(C)CNC(=O)N1CCOC2(CCNCC2)C1 | -53.6 |
| Cc1ccc(C)c(N2CCN(CC3(O)CCNC3)CC2)c1 (stereo unspecified) | 85.9 |
| O=C(Cn1ccc2ccc(Br)cc21)NC[C@@H]1CCCN2CCCC[C@H]12 | 79.3 |
| CC(C)=CCN1CCC2(CC1)c1ccccc1[C@@H](N1CCSCC1)[C@@H]2O | 78.5 |
| COCCO[C@@H]1C[C@H]2CN(C(=O)c3cccnc3)CCN2C1 | -84.1 |
| CN1CCC2(CC1)CNC(=O)c1ccccc1O2 | -102 |
| c1cc(CN2CCO[C@H]3[C@H](OCCN4CCCC4)CC[C@@H]32)ccn1 | -53.4 |
| Cc1cnn(CC(C)NCC(=O)NC2CCOCC2)c1 (stereo unspecified) | 14.5 |
| CCN1CCC2(CCC1=O)CN(c1nccc(N)n1)CCN2C (stereo unspecified) | -4.03 |
| O=C(Cc1ccccc1Cl)N1CCN(CC(O)COCCO)CC1 (stereo unspecified) | 58 |
| CCC(O)(CNCc1cc[nH]n1)c1ccc(Br)cc1 (stereo unspecified) | 76.4 |
| CC(C)(C)C(=O)N1C[C@H](c2ccsc2)[C@H]2CN(C3CCCC3)CC[C@H]21 | 72.6 |
| CN(C)[C@@H]1CCN(c2ncccn2)[C@H]1Cc1ccccc1 | 78.1 |
| CC(C)CCN1CCC2(CNS(=O)(=O)c3cccnc3O2)C1 (stereo unspecified) | -5.49 |
| CCOc1cccc(C(C)NC(=O)N2CCC3(CC2)OCCO3)c1 (stereo unspecified) | -117 |
| CN1CCC2(CCCN(c3nccc(C(F)(F)F)n3)C2)CC1 | 79.4 |
| Cc1cccc(Nc2cccc(C3CCCN(Cc4ncc[nH]4)C3)n2)n1 (stereo unspecified) | 89.4 |
| O=C1N(Cc2ccc(F)c(F)c2)CCCC1(O)CNCC1CCCCC1 (stereo unspecified) | 74.1 |
| c1cncc(OC[C@@]23CCC[C@@H]2CN(C2CCOCC2)C3)c1 | 3.99 |
| Cc1ccc(-c2ccc(C3CNCCO3)nc2)cc1 (stereo unspecified) | 83.5 |
| c1cc(CN2CCSC3(CCCCC3)C2)no1 | -170 |
| CCc1ccc(CNCC2CCN(CCO)CC2)cc1 | 84.2 |
| CN1CCCC(c2cncc(C(=O)NCc3ccccc3Cl)n2)C1 (stereo unspecified) | 72.4 |
| OC(CNC1CCSCC1)c1cccc(OCc2ccccc2)c1 (stereo unspecified) | 74.4 |
| Cn1nc(-c2cccs2)cc1[C@H]1CN2CC[C@H]1C[C@@H]2CNS(C)(=O)=O | -60.1 |
| CCn1ncc(CN2CCCC(C(=O)c3ccc(Cl)cc3)C2)c1C (stereo unspecified) | 70.5 |

| SMILES | INHIBITION [%] |
| --- | --- |
| Cn1cc(CN2CC[C@]3(C[C@H](OCc4ccccn4)CO3)C2)cn1 | -37.1 |
| Cc1n[nH]cc1C(=O)NCc1cccnc1N1CCc2ccccc2C1 | 75.3 |
| Cc1noc(C)c1CN1CCO[C@H]2CN(C(=O)N3CCCC3)C[C@H]21 | -14.9 |
| CN(C)[C@@H]1CCN(C(=O)Cc2ccc(F)cc2)[C@H]1Cc1ccncc1 | 5.44 |
| CCN(CC)C(=O)C1CCC2(CCNCC2)CO1 (stereo unspecified) | -31.8 |
| Cc1cnc(NCCc2c[nH]cn2)nc1-c1ccnn1C | -84 |
| NC(=O)CN1CCCN(C(=O)Cc2ccc(F)cc2)CC1 | -158 |
| c1cnc(NC[C@H]2OC[C@@H]3CCN(Cc4nccs4)C[C@@H]32)nc1 | -52.4 |
| Oc1cccc2ccc(CN3CCC4(CCNCC4)C3)nc12 | 89.9 |
| CN(C)CCOCc1cncc2c1CCN(C1CCOC1)C2 (stereo unspecified) | -63.4 |
| COCCN1CCC(c2cncc(-c3cccc(Cl)c3)n2)CC1 | 71.1 |
| CC(C)(C)n1cc(C2=CCN(CCN3CCCCCC3)CC2)cn1 | 71.5 |
| CCCN1CCN(C(=O)c2cnc(C)nc2)[C@H]2CS(=O)(=O)C[C@H]21 | -183 |
| CC(C)COC(=O)N1CCC2(CCNC2)C1 (stereo unspecified) | -93.7 |
| Clc1cccc(CNC2CCN(CCc3ccncc3)CC2)c1 | 92.3 |
| C[C@@H]1C[C@@H]2CCN(Cc3ccncc3)C[C@H]2O1 | -17.4 |
| NC1CCc2nc(-c3ccncc3)nc(Nc3cccc(F)c3)c2C1 (stereo unspecified) | 84.2 |
| CC(C)(C)c1cn(C[C@H]2CC3CCN2C[C@@H]3C(=O)N2CCOCC2)nn1 (stereo partly specified) | -111 |
| CO[C@H]1CCN(Cc2cccs2)[C@@H]2CN(Cc3ccncc3)C[C@H]12 | 61.5 |
| CS(=O)(=O)CCCNCc1c(Cl)cccc1N1CCCC1 | 72 |
| Cc1noc(C)c1CN1CCO[C@H]2CNC[C@H]21 | -38.6 |
| CCN1CCC(CNCc2cc(C)ccc2OC)C1 (stereo unspecified) | 82.7 |
| CCC(CNC(=O)CNC(C)=O)Oc1cccc(F)c1 (stereo unspecified) | 85 |
| O=C1NC[C@H]2CN(Cc3nccs3)CCN12 | -41.7 |
| CC1(C)CC(N(Cc2ccccc2)Cc2ncc[nH]2)CC(C)(C)N1 | 70.3 |
| CN(C)c1nccc(N2CCO[C@H]3CN(Cc4ccsc4)C[C@H]32)n1 | 69.7 |

| SMILES | INHIBITION [%] |
| --- | --- |
| CN1CCN([C@H]2COC[C@@H]3CN(Cc4cccnc4)C[C@@H]32)CC1 | -11.2 |
| CC(C)NC(=O)N1CCOC2(CCNCC2)C1 | 16.9 |
| CN(C)Cc1cncc2c1CCN(Cc1ccoc1)C2 | -67.1 |
| O=C1CO[C@@H]2CN(CC3CCOCC3)C[C@H]2N1Cc1ccncc1 | -115 |
| CN1CCN(Cc2ccccc2CNC(=O)c2cc(Br)ccc2F)CC1 | 77.5 |
| Cc1ccc(CC(=O)N2CCN(CC(O)C(C)(C)C)CC2)cn1 (stereo unspecified) | -202 |
| c1cc(CN2CCN(Cc3ccon3)C3(CCCCC3)C2)no1 | -126 |
| CN(C)C(=O)CN1CCCC12CCCN(c1ncc(F)cn1)C2 (stereo unspecified) | -30.5 |
| O=C1C[C@H]2[C@@H](CCN2Cc2ccccn2)N1Cc1cccnc1 | -99.2 |
| c1cc(CN2CCO[C@H]3[C@H](OCC4CCCC4)CC[C@@H]32)ccn1 | -71.1 |
| CSc1ccc(C2SCC(=O)Nc3c2c(=O)[nH]n3C2CCOCC2)cc1 (stereo unspecified) | -122 |
| CC(C)CN1C(=O)C2(CCCC2)NC1c1cccnc1 (stereo unspecified) | -8.76 |
| c1cncc(CN2CCCC3(COCCN(c4nccs4)C3)C2)c1 (stereo unspecified) | 10.9 |
| Cc1ccsc1CN1C[C@@H]2CN(Cc3cccnc3)CCO[C@@H]2C1 | -28.4 |
| O=C(Nc1ccc(Cn2cccn2)cc1)N1CCC2(CC1)OCCO2 | -153 |
| Cc1ccc(N2CCC3(CCCN3Cc3ccn(C)n3)CC2)nn1 | -63.5 |
| COCCNC(=O)[C@@]12CCO[C@@H]1CCN(Cc1c(C)noc1C)C2 | -191 |
| Fc1cnc(N2C[C@H]3CN(Cc4cccc(F)c4)C[C@H]3C2)nc1 | 21.5 |
| CS(=O)(=O)c1ccc(-c2cc(O)cc(CCC3CCCCN3)c2)cc1 (stereo unspecified) | 70.3 |
| Cc1ccc([C@]2(O)CC[C@H]3CN(Cc4ccncc4)C[C@H]32)nc1 | -23.8 |
| CN1CC=C(c2noc(CCC(=O)N3CCCC3)n2)CC1 | -71.4 |
| Nc1nc(N)c2c(n1)OC1(CCN(Cc3nccs3)C1)C2 (stereo unspecified) | -96 |
| COc1ccc(C2SCC(=O)Nc3ccsc32)cc1OC (stereo unspecified) | -6.6 |
| Cc1cc(CN2CCN3C[C@H](c4ccccc4)[C@@H](CO)[C@H]3C2)on1 | -81.4 |
| Cc1ccc(CN2C[C@@H]3[C@@H](C2)OCC(=O)N3Cc2ccncc2)s1 | 3.28 |
| O=C(NC[C@]12COC[C@H]1CN(Cc1cccnc1)C2)c1ccsc1 | 5.35 |

| SMILES | INHIBITION [%] |
| --- | --- |
| CC(Cc1cccc(F)c1)NCc1cnc(N2CCN(C)CC2)nc1 (stereo unspecified) | 67.6 |
| Cc1nc[nH]c1CN1CCCC12CCN(c1ccccn1)CC2 | -15.3 |
| COCCN1CCN(Cc2cccnc2)[C@H]2CS(=O)(=O)C[C@H]21 | -9.43 |
| CN(C)C(=O)[C@H]1C[C@H]2OCC[C@H]2N(Cc2ccccn2)C1 | -13.3 |
| OCCN1CCC(CNCc2ccc(N3CCCCC3)cc2)CC1 | 91.9 |
| CC(C)N1CCCC1c1nc(N(C)C)ncc1I (stereo unspecified) | 70.7 |
| NCC1Cc2cc(-c3nccc(N4CCC(O)CC4)n3)cc(F)c2O1 (stereo unspecified) | 83.1 |
| N#Cc1ccc(NCCc2n[nH]c(=O)[nH]2)cc1Cl | -36.1 |
| CCc1cc(CN(C)C(=O)CN2CC(c3ccccc3)CC2=O)on1 (stereo unspecified) | -13.6 |
| FC1(F)CCNCC12CCN(c1ccccn1)C2 (stereo unspecified) | 58.6 |
| COc1cccc(C2SCC(=O)Nc3ccsc32)c1OC (stereo unspecified) | -4.19 |
| CCN1CCNC(=O)C12CCN(C(=O)Cc1ccccn1)CC2 | -95 |
| O=C1[C@@H]2CCN(CC3CC3)C[C@@H]2OCCN1c1cccnc1 | -73.4 |
| COc1c(CNCCc2c[nH]c3cc(F)ccc23)c(C)nn1C | 50 |
| Cc1cccc(CN2CC[C@H]3[C@H]2CCN3C(=O)c2cnn(C)c2)n1 | -5.92 |
| c1ccc(CNc2ncc(CN3CC[C@@H]4CC[C@H](C3)N4)cn2)cc1 | -65 |
| CC[C@H]1CN2CC[C@H]1C[C@@H]2CNC(=O)Nc1ccccc1 | -65.9 |
| CC(C)(C)CC(=O)N1C[C@@H]2C[C@@H]1CN2 | 30 |
| CN1CCC(NCC(O)c2cccc(OCc3ccccc3)c2)CC1 (stereo unspecified) | 90.7 |
| CN(c1ncccc1C#N)C1CCN(Cc2ccncc2)CC1 | -82.3 |
| CNC(=O)CN1CCO[C@H]2CN(CC3CC3)C[C@H]21 | -76.5 |
| O=C(COc1ccccc1)N1C[C@@H](O)[C@H](N2CCCC2)C1 | -15.5 |
| CC(C)c1cc(CN2CCN(c3cccnc3)CC2)n(C)n1 | -52.7 |
